Experimental data reported in the supplement of paper PMC12636033.
± gives the standard deviation of the averaged measurements. The full ranking holds about 33,000 sequences; the median of “E-score (rank enrichment, -0.5 to 0.5)” is about -0.0028, and the highest 2% start at about 0.23. For the sample, the highest values were picked, then their nearest neighbours and some sequences at random.

tested on: 2Sb-muMax20 (muMax20 with two 1,3-bis(methyl)benzene Cys staples, A13C/A17C and Q88C/A92C, C-terminal Lys); assay: PBM 8-mer E-score (E-score (rank enrichment, -0.5 to 0.5)); higher = stronger preferential binding
Procedure: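 Protein binding microarray (universal PBM chip covering all 10-mers in fixed probe flanks) with chemically synthesized human Max(13-93) bHLH-LZ analogs (not full-length Max) bearing noncanonical residues (hArg, Tha, Aib, Nle at 65) and aromatic Cys staples. Read-out per 8-mer (and its reverse complement): E-score (rank-based enrichment, -0.5 to 0.5) and Z-score of median probe intensity.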

Sequence | PBM 8-mer E-score
CATAATAG | 0.258 ± 0.0042
AAATATAA | 0.21 ± 0.022
ATGCGTAG | 0.151 ± 0.017
ATATGAAT | 0.269 ± 0.0035
TGATGGCA | 0.0723 ± 0.063
ACGGCAGC | -0.302 ± 0.045
ACTACTAC | 0.0819 ± 0.046
AGGAAGGC | -0.0526 ± 0.077
ACACGAGA | -0.125 ± 0.065
CCATATGG | 0.322 ± 0.0072
ATTGCATA | 0.228 ± 0.028
GTATTAGA | 0.201 ± 0.063
AAATTATC | 0.107 ± 0.0057
AACATACT | 0.1 ± 0.032
CGTGGAAC | -0.0767 ± 0.0022
GAACTATC | 0.0395 ± 0.014
CTACAAAA | 0.0645 ± 0.037
AGCTAAAA | -0.0318 ± 0.011
GGAGGGAC | -0.162 ± 0.097
ACCCAAAA | -0.0026 ± 0.17
GTACGTTA | 0.0622 ± 0.061
AACGTGCA | 0.0984 ± 0.068
GGGGATTA | 0.278 ± 0.013

Sequence | PBM 8-mer E-score
GCACCAGA | -0.126 ± 0.045
AATTTCGT | 0.0796 ± 0.033
ATAGGAAT | -0.00103 ± 0.048
AAATTATA | 0.253 ± 0.069
ACCTATAA | 0.00571 ± 0.046
AATTATTC | 0.0609 ± 0.0053
CCCTACGA | 0.232 ± 0.0033
ATTAACTA | 0.237 ± 0.012
AACCGGCC | -0.167 ± 0.021
AATAGTTA | 0.166 ± 0.0059
GGAGAGAA | -0.0248 ± 0.093
CAATATTA | 0.106 ± 0.017
TAGACGAA | -0.053 ± 0.022
ACATGCAG | 0.037 ± 0.07
AAGATGCA | 0.262 ± 0.023
AACCCTTC | 0.11 ± 0.054
CAGTGAAG | -0.0862 ± 0.073
AGATAACG | 0.259 ± 0.041
ACCTCTGA | -0.0896 ± 0.0083
CATAATTA | 0.203 ± 0.039
CGTACCCC | 0.246 ± 0.015
AATATCGT | 0.091 ± 0.0052
AAGATCTG | 0.0847 ± 0.069

Sequence | PBM 8-mer E-score
ATTTCAGG | -0.054 ± 0.037
ACCCCTAT | 0.252 ± 0.081
AGCTCAAG | -0.0222 ± 0.065
CGACATTC | -0.0236 ± 0.057
GGTCAATA | 0.238 ± 0.015
GCGACGCC | -0.126 ± 0.025
GAGCAACC | -0.0186 ± 0.037
ATGCAATA | 0.269 ± 0.021
AACCACGT | 0.304 ± 0.0045
ATTTTACC | 0.147 ± 0.025
CATATTAC | 0.146 ± 0.071
AACTTGGA | 0.0353 ± 0.027
ATATCCCC | 0.339 ± 0.025
CGATATAG | 0.00229 ± 0.039
ATTGTATA | 0.273 ± 0.017
ATTCCAAT | -0.0251 ± 0.027
TCCCTTCA | 0.0279 ± 0.022
ACCAGGGT | -0.196 ± 0.08
CTGTATGC | 0.0233 ± 0.062
AGGCCGCG | -0.113 ± 0.078
ATTATAAC | 0.306 ± 0.0034
TATATAAA | 0.177 ± 0.052
ACCAAAGT | -0.131 ± 0.004

Sequence | PBM 8-mer E-score
ATGTATTA | 0.216 ± 0.018
GTCATTAA | 0.269 ± 0.035
ATTACGAG | 0.164 ± 0.013
CACATTCC | -0.108 ± 0.075
AATGAGAA | -0.0163 ± 0.03
GAGTCGGA | -0.0932 ± 0.037
GGGGATAA | 0.234 ± 0.063
GACTTCAC | -0.0215 ± 0.052
AGCGTCAA | -0.0167 ± 0.026
ACCCGCCT | 0.0215 ± 0.042
CGATTGAC | -0.0145 ± 0.035
TTACTAAA | 0.035 ± 0.037
AAAGTTTA | 0.249 ± 0.022
CATTGGAC | -0.164 ± 0.097
TATGAATA | 0.211 ± 0.052
ACTGCAGC | 0.0488 ± 0.072
AATTCCAG | 0.0496 ± 0.043
ATAAGTTA | 0.241 ± 0.01
AACGTGTA | 0.0661 ± 0.014
AATCATGA | 0.136 ± 0.035
